Hits are enriched below; roughly 3.3% of the tested compounds scored in any of these assays.
NOD2-RIPK2 inh: blocks binding of human NOD2 to RIPK2 | CHO BLA complementation NOD2-RIPK2, CCF4 ratio | inhibition, % at 4.98 µM | 0.38% of 360,000 active | AID 624267; in the data active = inhibition above about 21%;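 also: 0% = vehicle only and 100% = reference blocker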
rCAG binder: binds r(CAG) RNA repeats. r(CAG) RNA repeat, TO-PRO-1 dye displacement fluorescence. inhibition, % at 3 µM. 1.3% of 370,000 active. AID 651821;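 active = inhibition above the plate cutoff, the mean of all test compounds on that plate plus 3 SD, cut at about 35% in these data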;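 also: 0% = DMSO alone and 100% = 100 µM mitoxantrone as full dye displacement; higher means more dye released from RNA so lower well fluorescence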
ABHD5-PLIN5 inh: blocks binding of human ABHD5 to perilipin-5. Split G. princeps luciferase complementation, luminescence, 4 h. 0.78% of 360,000 active. AID 602281. Q00G26+Q8WTS1. inhibition, % at 4 µM;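 active = inhibition above the mean inhibition across every tested compound plus 3 SD, cut at about 22% in these data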;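 also: 0% = DMSO only wells and the 100% control is not disclosed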
PRMT1 FP inh: PRMT1 (human) inhibition, primary screen | inhibition, % at 2.79 µM | recombinant PRMT1, activity-based probe fluorescence polarization | AID 652257 | Q99873 | 1.3% of 370,000 active;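 active = inhibition above about 21% made by adding two undisclosed values, limit read from the data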
Target sequence (Q99873 whole entry, looked up): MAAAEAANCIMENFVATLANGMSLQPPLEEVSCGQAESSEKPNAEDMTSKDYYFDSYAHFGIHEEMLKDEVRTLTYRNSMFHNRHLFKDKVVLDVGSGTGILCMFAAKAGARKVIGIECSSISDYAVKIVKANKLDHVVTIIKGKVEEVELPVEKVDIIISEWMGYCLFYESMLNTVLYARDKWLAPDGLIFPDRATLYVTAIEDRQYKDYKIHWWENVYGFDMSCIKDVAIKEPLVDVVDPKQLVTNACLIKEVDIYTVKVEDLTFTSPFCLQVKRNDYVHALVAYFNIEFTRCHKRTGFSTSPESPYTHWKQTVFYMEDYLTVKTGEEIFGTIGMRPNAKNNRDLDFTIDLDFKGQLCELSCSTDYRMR
TLR4 MyD88 comp: TLR4-MyD88 interaction inhibition in cells. 0.18% of 200,000 active. inhibition, % at 8.4 µM. HeLa CL3-4 TLR4/MyD88 BLA complementation, FRET ratio. AID 861. O00206+Q99836; in the data active = inhibition above about 25%;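 also: 0% = vehicle and 100% = reference inhibitor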
TLR9-MyD88 inh: TLR9-MyD88 interaction inhibition | 0.21% of 340,000 active | AID 504734 | inhibition, % at 4.98 µM | CHO BLA complementation TLR9-MyD88, CCF4 FRET ratio | Q9NR96+Q99836;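 active = inhibition above the mean over all tested compounds plus 3 SD, cut at about 21% in these data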;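 also: 0% = DMSO only wells and 100% = clavulanate BLA inhibitor control wells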
* = called active by the depositor; i = inactive; nt = no result given.

SMILES	NOD2-RIPK2 inh	rCAG binder	ABHD5-PLIN5 inh	PRMT1 FP inh	TLR4 MyD88 comp	TLR9-MyD88 inh
CC(C)(C)NC(=O)C1N(c2cccnc2)C(=O)C2C(C(=O)Nc3ccccc3F)C3(C)C=CC21O3 (configuration not stated)	-2	-4	4	22*	-6	3
O=C(CO)N/N=C/c1ccccc1F	6	36*	1	1	-2	-1
N#C/C(=C\c1cc(O)c(O)c(O)c1)C(N)=O	-3	1	-4	59*	nt	-5
CC(=O)Nc1ccc(CN2C(=O)C(C)ON=C2c2ccccc2-c2ccco2)cc1 (configuration not stated)	7	11	11	23*	nt	nt
Cc1[nH]c(=S)c(C#N)c(-c2ccco2)c1C(=O)N(C)C	-13	6	-3	31*	-9	3
CCOC(=O)c1c(NC(C)=O)sc(C(=O)NC2CCCC2)c1C	8	-2	0	0	nt	-2
Cc1ccc([C@H]2C(C#N)=C(N)Oc3cc(C)oc(=O)c32)o1	0	2	10	22*	-11	0
Cc1ccc2nc(-c3ccco3)c(CC(C)(C)C)n2c1	-7	19	3	8	nt	nt
Cc1cc(OC(=O)Nc2ccccc2)ccc1Cl	7	0	3	1	nt	4
CN1CCN(C(c2ccc(Br)cc2)c2cc(Cl)c3cccnc3c2O)CC1 (configuration not stated)	8	9	2	-3	nt	13
CC1(C)Cc2c(C#N)c(N3CCN(C(=O)c4ccccc4Cl)CC3)nc(-c3ccco3)c2CS1	-5	14	29*	20	-3	9
COc1cc([N+](=O)[O-])cc(/C=N/NC(=O)C(C)Nc2cccc(C)c2)c1O (configuration not stated)	-6	22	-1	-4	4	3
Cn1cc(CCOCc2ccccc2)c2ccccc21	nt	2	nt	1	nt	nt
Cc1cc(C(=O)Nc2cccc3c2O[C@@H](CN(C)S(C)(=O)=O)[C@H](C)CN([C@@H](C)CO)C3=O)n(C)n1	-3	0	8	0	nt	8
C(=N\Nc1nc(-c2ccccc2)cs1)/c1ccco1	6	20	-11	24*	-13	19
COc1cc(OC)c(OC)cc1/C=C1\CCC/C(=C\c2cc(OC)c(OC)cc2OC)C1=O	4	11	7	2	nt	6
O=C(CSc1nnc(SCc2ccc(Cl)cc2)s1)N/N=C/c1ccccc1C(=O)O	2	14	1	1	nt	-2
COc1ccc(CCNCC(O)Cn2c3ccccc3c3ccccc32)cc1OC (configuration not stated)	-1	5	22*	-3	4	0
CCOC(=O)C1=C(c2ccccc2)N=c2s/c(=C\c3cc(OC)c(OC)c(OC)c3)c(=O)n2C1c1cccs1 (configuration not stated)	11	5	0	-3	24	22*
CCC(Oc1ccccc1)C(=O)Nc1ccc(C)c(S(=O)(=O)N2CCOCC2)c1 (configuration not stated)	4	-4	0	2	nt	2
COc1ccc(NC(=S)Nc2cccc(Cl)c2)cc1OC	-1	4	-13	24*	5	-1
C=CC(=O)NN(C)c1ncc(C(F)(F)F)cc1Cl	1	-2	3	-2	10	-3
COc1ccc2nc3cccc(OC)c3nc2c1	2	1	-25	8	0	-3
COc1cc(OC)c(-c2c3cc(O)c(=O)cc-3oc3cc(O)c(O)cc23)cc1OC	16	i	-9	24*	11	9
c1coc(-c2nc3c4ccccc4ccn3c2Cc2ccsc2)c1	nt	15	nt	32*	nt	nt
SMILES	NOD2-RIPK2 inh	rCAG binder	ABHD5-PLIN5 inh	PRMT1 FP inh	TLR4 MyD88 comp	TLR9-MyD88 inh
Cc1cc(-c2cccs2)c2c(N)c(C(=O)c3ccc4c(c3)OCO4)sc2n1	-2	2	0	9	9	18
Cc1cc(C)c2c(N)c(C(=O)C(C)(C)C)sc2n1	-5	-7	-1	0	-5	-5
Cc1c(Cc2ccccc2)c(=O)oc2c(C)c(OCc3nn[nH]n3)ccc12	-5	59*	1	2	-2	-6
Fc1ccc(-n2cc(CNCCc3cccnc3)c(-c3ccccc3Cl)n2)cc1	8	-9	10	0	-5	-3
CC1=C(C#N)c2nc(N)c(C#N)c(C)c2/C1=C\c1ccc(OCC(=O)O)c(Cl)c1	-2	47*	11	14	nt	1
Cc1nnc(SCC(=O)c2ccc(Cl)cc2)n(N)c1=O	0	4	-30	37*	0	-3

Screens as filed in PubChem.
